Assay [1] is described as follows: A CellTox Green Cytotoxicity Assay to monitor cytotoxicity in HepG2 cells - 0 hour (AID 1224882). Note: nearly all actives have a fitted effect of over 35% in size. In a few lines: (§1)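 Real-time, homogeneous cytotoxicity readout: dead-cell DNA staining by CellTox Green in HepG2 monolayers, fluorescence measured at timed intervals up to 40 h of continuous compound exposure.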
Assay [2] can be described thus: A CellTox Green Cytotoxicity Assay to monitor cytotoxicity in HepG2 cells - 32 hour (AID 1224883). Note: nearly all actives have a fitted effect of over 50% in size. Note: potency is the fitted concentration of half-maximal effect. In a few lines: as §1
The nature of assay [3]: qHTS RealTime-Glo MT Cell Viability Assay in HepG2 cells - 16 hour (AID 1224885). Note: nearly all actives have a fitted effect of over 50% in size. In a few lines:
(§2)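 Cells + NanoLuc/prosubstrate dispensed (600 cells/well) → 5 h at 37 C/5% CO2 → compounds in DMSO transferred → 40 h incubation at 37 C, luminescence read at 0, 8, 16, 24, 32, 40 h.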

Assay [4] in a line: qHTS RealTime-Glo MT Cell Viability Assay in HEK293 cells - 24 hour (AID 1224886). Note: nearly all actives have a fitted effect of over 50% in size. Note: potency is the fitted concentration of half-maximal effect. In a few lines:
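Tox21 10K qHTS, HEK293, 600 cells/well, RealTime-Glo reagent co-dispensed with cells; 5 h preincubation, compound by pintool, 37 C, luminescence at 0–40 h.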

The nature of assay [5]: qHTS RealTime-Glo MT Cell Viability Assay in HEK293 cells - 8 hour (AID 1224887). Note: nearly all actives have a fitted effect of over 50% in size. Note: potency is the fitted concentration of half-maximal effect. In a few lines:
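Nonlytic bioluminescent viability monitoring. HEK293 at 600 cells/well with reagent; 5 h settle; compound transfer by pintool; plates held at 37 C and read at set time points.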

Assay [6] is described as follows: A CellTox Green Cytotoxicity Assay to monitor cytotoxicity in HEK293 cells - 16 hour (AID 1224888). Note: nearly all actives have a fitted effect of over 35% in size. A digest of the protocol:
(§3)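 Cytotoxicity was tracked continuously in HEK293 cells by a DNA-binding dye excluded from viable cells. Compounds were transferred in DMSO 5 h after seeding; fluorescence was recorded at intervals up to 40 h.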

Assay [7] is described as follows: qHTS RealTime-Glo MT Cell Viability Assay in HepG2 cells - 0 hour (AID 1224889). Note: nearly all actives have a fitted effect of over 50% in size. A digest of the protocol: as §2
Assay [8] is described as follows: A CellTox Green Cytotoxicity Assay to monitor cytotoxicity in HepG2 cells - 8 hour (AID 1224890). Note: nearly all actives have a fitted effect of over 45% in size. Note: potency is the fitted concentration of half-maximal effect. In a few lines: as §1
Assay [9] in a line: qHTS assay to identify small molecule antagonists of the estrogen receptor alpha (ER-alpha) signaling pathway using the BG1 cell line in the presence of 0.1 nM 17-beta-estradiol - cell viability counter screen (AID 1259241). Note: nearly all actives have a fitted effect of over 40% in size. A digest of the protocol: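 Following 5 days in phenol red-free medium with charcoal-stripped serum, VM7Luc4E2 cells received test compounds alongside 0.1 nM 17beta-estradiol (final) at 37C for 22 hr. Live cells were then quantified via protease-substrate fluorescence.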

The nature of assay [10]: qHTS assay to identify small molecule antagonists of the androgen receptor (AR) signaling pathway using the MDA cell line in the presence of 0.5 nM R1881 - cell viability counter screen (AID 1259242). Note: nearly all actives have a fitted effect of over 45% in size. In a few lines:
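Cytotoxicity toward MDA-kb2 cells is measured by CellTiter-Fluor live-cell protease fluorescence after 16 hr compound exposure at 37C in the presence of 0.5 nM R1881 stimulator.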

In assay [11] the target is Androgen receptor (Homo sapiens) (UniProt P10275). As to the kind of experiment: qHTS assay to identify small molecule antagonists of the androgen receptor (AR) signaling pathway using the MDA cell line in the presence of 0.5 nM R1881 (AID 1259243). Note: nearly all actives have a fitted effect of over 50% in size. In a few lines:
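Steps: seed MDA-kb2 cells, incubate 5 hr at 37C; pin-transfer compounds in DMSO; add R1881 to 0.5 nM final; incubate 16 hr; add ONE-Glo, wait 30 min at room temperature; read luminescence.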

Assay [12] is described as follows: qHTS assay to identify small molecule HDAC inhibitors - cell viability counter screen (AID 1259365). In a few lines:
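HCT-116 wild-type, overnight attachment; 2hr drug exposure, 37C; CellTiter-Glo luminescent ATP readout after 30min RT.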

Assay [13] in a line: qHTS assay to identify small molecule agonists of the sonic hedgehog signaling (Shh) pathway - cell viability counter screen (AID 1259366). Note: nearly all actives have a fitted effect of over 50% in size. Note: potency is the fitted concentration of half-maximal effect. A digest of the protocol: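 Compounds in DMSO were pin-transferred onto 3T3 Gli1-Luc cells that had settled 4hr; plates then stood 24hr at 37C and 5% CO2. One hour before the end, CellTiter-Fluor was added and fluorescence recorded.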
Assay [14] is described as follows: qHTS assay to identify small molecule antagonists of the sonic hedgehog signaling (Shh) pathway - cell viability counter screen (AID 1259367). Note: nearly all actives have a fitted effect of over 55% in size. Note: potency is the fitted concentration of half-maximal effect. In a few lines: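 Seed 3T3 Gli1-Luc cells at 2,000 per well; incubate 4 hr; add compound in DMSO, then conditioned medium; incubate at 37C with 5% CO2; add CellTiter-Fluor after 23 hr; read fluorescence 1 hr later.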
Assay [15] in a line: qHTS assay to identify small molecule agonists of the sonic hedgehog signaling (Shh) pathway (AID 1259368; calls by dose curve;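 note: NIH/3T3-derived 3T3Gli1-Luc cells carrying a stable Gli1-driven firefly luciferase reporter; series mostly up to about 92 µM; nearly all actives have a fitted effect of over 15% in size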). A digest of the protocol: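 Steps: seed 3T3 Gli1-Luc cells, incubate 4 hr at 37 C, pin-transfer compounds in DMSO alongside a positive control, incubate 24 hr, add luciferase detection reagent, wait 30 min at room temperature, read luminescence.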
Assay [16] has as its target Estrogen receptor (Homo sapiens) (UniProt P03372). As to the kind of experiment: qHTS assay to identify small molecule antagonists of the estrogen receptor alpha (ER-alpha) signaling pathway using the BG1 cell line in the presence of 0.1 nM 17-beta-estradiol (AID 1259244). Note: nearly all actives have a fitted effect of over 50% in size. In a few lines: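 After 5 days in hormone-depleted medium (charcoal-stripped serum, no phenol red), VM7Luc4E2 cells were seeded, incubated 24 h, then co-treated with compound and 0.1 nM (final) estradiol for 22 h before luminescence detection.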

A short description of assay [17]: qHTS assay to identify small molecule HDAC inhibitors (AID 1259364). Note: top concentration of the series differs between compounds; nearly all actives have a fitted effect of over 45% in size. In a few lines:
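Homogeneous cell-based luminescent assay of endogenous class I/II HDAC activity; HCT-116 cells, 2 h compound exposure, 30 min HDAC-Glo development at RT.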

Assay [18] is described as follows: qHTS assay to identify small molecule antagonists of the sonic hedgehog signaling (Shh) pathway (AID 1259369; calls by dose curve; note: nearly all actives have a fitted effect of over 45% in size; note: potency is the fitted concentration of half-maximal effect). In a few lines:
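Inhibition of Shh signalling is measured as reduced Gli1-response-element firefly luciferase output in an NIH/3T3-derived stable reporter clone stimulated with conditioned medium for 24hr.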

The nature of assay [19]: A CellTox Green Cytotoxicity Assay to monitor cytotoxicity in HEK293 cells - 8 hour (AID 1224884). Note: nearly all actives have a fitted effect of over 35% in size. A digest of the protocol:
as §3

Assay [20] can be described thus: qHTS assay to identify small molecule phospholipidosis (PLD) inducers (AID 1259344; active = well fitted curve in the direction sought with a large enough effect; an effect the other way counts as inactive or inconclusive). A digest of the protocol: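 Quantitative HTS in HepG2: compound plus LipidTOX Red dye for 24 h, paraformaldehyde fixation with Hoechst 33342, widefield high-content imaging; amiodarone as positive and DMSO as negative control.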

Each structure is given as a SMILES string. Results filed as inconclusive are left out. Calls of active or inactive are those of the source. Unless noted, calls come from the whole dose curve; as a rule, active = well fitted curve in the direction sought with a large enough effect in the repeat runs; inconclusive = weak or mixed curves; inactive = no such curve, though single readings can be large; an effect the other way counts as inactive or inconclusive.

Chain of Androgen receptor (Homo sapiens) (P10275 whole entry, looked up): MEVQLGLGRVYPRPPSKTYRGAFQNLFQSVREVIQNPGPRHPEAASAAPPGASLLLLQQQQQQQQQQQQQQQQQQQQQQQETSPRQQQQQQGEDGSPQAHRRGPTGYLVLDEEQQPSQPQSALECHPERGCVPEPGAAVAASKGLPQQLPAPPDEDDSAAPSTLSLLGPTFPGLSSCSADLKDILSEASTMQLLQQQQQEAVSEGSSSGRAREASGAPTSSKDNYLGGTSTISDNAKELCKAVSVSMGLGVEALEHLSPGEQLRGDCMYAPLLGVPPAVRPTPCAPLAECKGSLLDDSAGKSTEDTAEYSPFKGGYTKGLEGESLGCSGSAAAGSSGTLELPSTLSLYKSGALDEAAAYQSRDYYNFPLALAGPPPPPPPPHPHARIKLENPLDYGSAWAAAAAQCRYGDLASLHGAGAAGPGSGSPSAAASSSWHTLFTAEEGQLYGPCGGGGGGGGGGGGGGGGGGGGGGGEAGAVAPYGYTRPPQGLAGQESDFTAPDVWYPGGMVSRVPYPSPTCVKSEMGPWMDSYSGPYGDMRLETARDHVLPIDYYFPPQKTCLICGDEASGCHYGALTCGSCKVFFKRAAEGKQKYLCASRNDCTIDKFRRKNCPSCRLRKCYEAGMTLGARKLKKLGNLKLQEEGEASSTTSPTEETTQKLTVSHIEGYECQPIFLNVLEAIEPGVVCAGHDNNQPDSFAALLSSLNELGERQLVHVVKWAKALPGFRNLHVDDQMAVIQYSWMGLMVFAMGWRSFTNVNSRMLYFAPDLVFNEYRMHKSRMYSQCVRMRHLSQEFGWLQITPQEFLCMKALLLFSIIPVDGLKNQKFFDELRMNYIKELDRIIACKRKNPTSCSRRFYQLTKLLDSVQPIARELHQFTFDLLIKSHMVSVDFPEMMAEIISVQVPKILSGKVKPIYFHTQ
Chain of Estrogen receptor (Homo sapiens) (P03372 whole entry, looked up): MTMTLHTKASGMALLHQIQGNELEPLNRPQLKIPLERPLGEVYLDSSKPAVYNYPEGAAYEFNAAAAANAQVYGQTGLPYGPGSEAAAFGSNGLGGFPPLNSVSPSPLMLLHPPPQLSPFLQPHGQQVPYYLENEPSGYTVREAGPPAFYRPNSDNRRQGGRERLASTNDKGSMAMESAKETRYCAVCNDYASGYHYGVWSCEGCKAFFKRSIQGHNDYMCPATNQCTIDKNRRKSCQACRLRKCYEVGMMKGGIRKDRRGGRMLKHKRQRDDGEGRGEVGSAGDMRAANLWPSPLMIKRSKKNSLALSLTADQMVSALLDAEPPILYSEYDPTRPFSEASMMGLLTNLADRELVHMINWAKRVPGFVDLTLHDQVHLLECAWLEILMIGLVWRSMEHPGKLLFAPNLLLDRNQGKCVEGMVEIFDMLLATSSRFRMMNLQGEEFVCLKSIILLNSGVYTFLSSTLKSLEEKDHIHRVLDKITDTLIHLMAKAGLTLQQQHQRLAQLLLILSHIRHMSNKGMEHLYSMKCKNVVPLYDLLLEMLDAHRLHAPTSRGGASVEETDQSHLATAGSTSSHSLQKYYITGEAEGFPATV

In the case of `CC(=O)c1ccc(C(C)=O)cc1`, the Potency entry in assay [1], in [2], in assay [3], in [4], in assay [5] and in [6] was “inactive” each time. Besides, the Potency result in [7], in assay [8], in assay [9], in assay [10], in assay [11] and in assay [12] was “inactive” throughout. Further, the Potency result in assay [13], in assay [14] and in [15] was “inactive” throughout.

As for `Cl[Si](Cl)(c1ccccc1)c1ccccc1`, the Potency entry in assay [1], in assay [2], in [3], in [4], in [5] and in assay [7] was “inactive” in each case. Besides, the Potency result in [8], in assay [9], in assay [10], in assay [16], in [17] and in assay [12] was “inactive” each time. For the same molecule, the Potency entry in [14], in assay [15] and in assay [18] was “inactive” each time.

In the case of `CCCCOC(=O)CC`, the Potency entry in [1], in [19], in assay [3], in assay [4], in assay [5] and in assay [6] was “inactive” in each case. The Potency entry in [7], in assay [8], in assay [9], in [10], in assay [17] and in [12] was “inactive” throughout. For the same molecule, the Potency result in [14], in assay [15] and in assay [18] was “inactive” each time.

As to `CC/C=C\CCCCCO`, the Potency entry in assay [1], in assay [19], in assay [3], in [4], in [5] and in assay [6] was “inactive” throughout. The Potency entry in assay [7], in assay [8], in [9], in assay [10], in assay [17] and in assay [12] was “inactive” in each case. In addition, the Potency result in assay [13], in assay [14], in assay [15] and in [18] was “inactive” in each case.

Regarding `CCN(CC)C(=O)c1cc(S(=O)(=O)Cc2ccccc2)c(N2CCC(c3ccccc3)CC2)cc1N(CC)CCN(C)C`, the Potency entry in assay [1], in assay [7], in assay [9], in assay [16], in [20] and in [12] was “inactive” each time. Further, the Potency result in assay [15] was “inactive”. The Potency was 15.3 µM (active) in assay [2]; 13.6 µM (active) in assay [4]; 17.2 µM (active) in assay [5]; 19.3 µM (active) in [8]; 13.5 µM (active) in assay [13]; 9.58 µM (active) in [14]. Further, the Potency in assay [18] is 6.78 µM (active).

With `CCCCCC(C)OC(=O)COc1ccc(Cl)c2cccnc12` (configuration not stated), the Potency result in assay [1], in assay [19], in [6], in [7], in assay [8] and in assay [9] was “inactive” throughout. The Potency result in assay [10], in assay [12], in [13] and in [15] was “inactive” each time. For the same molecule, in [18], the Potency is 54.5 µM (active).

Take `CC(=O)OCC=C(C)C`: the Potency entry in assay [1], in assay [19], in assay [3], in assay [4], in [5] and in [6] was “inactive” throughout. For the same molecule, the Potency entry in [7], in assay [8], in [9], in assay [10], in assay [11] and in assay [16] was “inactive” each time. The Potency result in assay [12], in assay [13], in assay [14], in [15] and in assay [18] was “inactive” throughout.

As for `CN1CCCCC1CCN1c2ccccc2Sc2ccc(S(C)=O)cc21` (configuration not stated), the Potency entry in [1], in assay [19], in [5], in assay [6], in assay [8] and in [9] was “inactive” throughout. The Potency entry in [10], in assay [16], in [20], in assay [17], in [12] and in assay [15] was “inactive” each time. Also, the Potency in [18] is 2.66 µM (active).

Consider `CC1(C)CCC[C@]2(C)[C@H]3CCO[C@]3(C)CC[C@@H]12`, for which the Potency entry in assay [1], in assay [2], in assay [4], in assay [5], in assay [8] and in assay [9] was “inactive” throughout. In addition, the Potency result in [10], in [12], in assay [13], in assay [14], in [15] and in [18] was “inactive” in each case.

Turning to `Cc1ccc(C(=O)O)cc1`, the Potency entry in [1], in assay [19], in assay [3], in [4], in assay [5] and in assay [6] was “inactive” each time. Also, the Potency entry in [7], in assay [8], in [9], in [10], in assay [17] and in [12] was “inactive” throughout. Further, the Potency result in assay [13], in [14], in assay [15] and in assay [18] was “inactive” each time.

As for `CCCC(=O)OC(C)(C)Cc1ccccc1`, the Potency result in assay [1], in [19], in assay [4], in assay [5], in assay [6] and in [7] was “inactive” throughout. For the same molecule, the Potency result in assay [8], in assay [9], in [10], in [17], in assay [12] and in assay [13] was “inactive” each time. For the same molecule, the Potency result in [14], in assay [15] and in [18] was “inactive” throughout.

Take `CCn1c2ccccc2c2cc([N+](=O)[O-])ccc21`: the Potency entry in [1], in assay [2], in assay [6], in assay [8], in assay [9] and in assay [10] was “inactive” throughout. Further, the Potency result in assay [16], in [17], in [12], in [13], in assay [14] and in assay [15] was “inactive” throughout. In assay [18], the Potency result was “inactive”.

As to `Cc1cccc(C)c1NC(=O)c1ccc(N)cc1`, the Potency result in assay [1], in [2], in assay [4], in assay [5], in [6] and in assay [7] was “inactive” each time. The Potency result in assay [8], in [9], in assay [10], in assay [11], in [16] and in [17] was “inactive” each time. Also, the Potency entry in assay [12], in assay [13], in assay [14], in [15] and in assay [18] was “inactive” throughout.

For `Cc1c(C)c2c(c(C)c1O)CC[C@@](C)(CCC[C@H](C)CCC[C@H](C)CCCC(C)C)O2`, the Potency entry in assay [2], in assay [19], in assay [3], in assay [4], in [5] and in assay [6] was “inactive” in each case. Also, the Potency entry in assay [7], in [8], in assay [9], in assay [10], in [16] and in assay [20] was “inactive” throughout. The Potency entry in assay [12], in assay [14], in assay [15] and in [18] was “inactive” throughout.

Consider `CCN(CCN)c1cccc(C)c1`, for which the Potency entry in assay [2], in [19], in assay [3], in [4], in [5] and in assay [6] was “inactive” throughout. Moreover, the Potency result in assay [7], in assay [8], in assay [9], in assay [10], in assay [16] and in assay [17] was “inactive” throughout. For the same molecule, the Potency result in [12], in assay [13], in assay [14] and in assay [15] was “inactive” each time. Moreover, in assay [18], the Potency was 7.77 µM (active).

The values above are taken from PubChem BioAssay (Tox21).
